Data taken from PubChem BioAssay AID1159580 (chemical genetic matrix, 2015).
Values joined by “and” are separate entries in the source; they are usually repeats but may differ in a detail not shown here. Identical values can stand only once. Out of some 5,500 compounds screened, about 2,000 (36%) were called active. Roughly 18% stayed inconclusive and do not appear here. Rule as the data show it: active = normalized growth mostly below about 0.91 (no sharp cut-off); inconclusive = no clear call, values can overlap the other calls; inactive = mostly above about 0.92. The list shows a part of the results.

Assay: chemical genetic growth profiling, strain panel (AID 1159580);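 also: tested at 20 µM; growth read once vehicle control cultures reached saturation at 30 °C; 1 = growth at the plate median or of vehicle wells; lower values mean less growth of the strain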
Conditions: S. cerevisiae deletion strains, growth OD

Measured: normalized growth

COc1cc([C@@H]2c3cc4c(cc3[C@H](OC(C)=O)[C@H]3COC(=O)[C@@H]23)OCO4)cc(OC)c1OC
inactive: locus YAL021C, strain ccr4, stronger effect = lower value 1.01 | locus YAL026C, strain drs2, stronger effect = lower value 0.991 | locus YAL030W, strain snc1, stronger effect = lower value 1.01 | locus YBL061C, strain skt5, stronger effect = lower value 1.01 | locus YBR009C, strain hhf1, stronger effect = lower value 0.996 | locus YBR021W, strain FUR4, stronger effect = lower value 1.01 | locus YBR023C, strain chs3, stronger effect = lower value 1.01 | locus YBR171W, strain sec66, stronger effect = lower value 1 | locus YBR229C, strain ROT2, stronger effect = lower value 1.01 | locus YBR231C, strain swc5, stronger effect = lower value 1.01 | locus YBR279W, strain paf1, stronger effect = lower value 1 | locus YCL011C, strain gbp2, stronger effect = lower value 1 | locus YCL016C, strain dcc1, stronger effect = lower value 1 | locus YCL029C, strain bik1, stronger effect = lower value 1.01 | locus YCL069W, strain vba3, stronger effect = lower value 1 | locus YCR088W, strain abp1, stronger effect = lower value 0.982 | locus YDL005C, strain med2, stronger effect = lower value 1 | locus YDL035C, strain GPR1, stronger effect = lower value 1.02 | locus YDL040C, strain nat1, stronger effect = lower value 1 | locus YDL074C, strain BRE1, stronger effect = lower value 1.02 | locus YDL101C, strain DUN1, stronger effect = lower value 1.01 | locus YDL185W, strain tfp1, stronger effect = lower value 1.03 | locus YDL192W, strain arf1, stronger effect = lower value 1.04 | locus YDR001C, strain nth1, stronger effect = lower value 0.99 | locus YDR069C, strain doa4, stronger effect = lower value 1.01 | locus YDR101C, strain arx1, stronger effect = lower value 1.01 | locus YDR137W, strain rgp1, stronger effect = lower value 1.03 | locus YDR150W, strain NUM1, stronger effect = lower value 1.01 | locus YDR159W, strain sac3, stronger effect = lower value 1.01 | locus YDR162C, strain NBP2, stronger effect = lower value 1.01 | locus YDR195W, strain ref2 0.972 | locus YDR297W, strain sur2, stronger effect = lower value 1.01 | locus YDR318W, strain mcm21, stronger effect = lower value 1.02 | locus YDR334W, strain swr1, stronger effect = lower value 0.969 | locus YDR335W, strain msn5, stronger effect = lower value 1.01 | locus YDR388W, stronger effect = lower value 1.02 | locus YDR392W, strain spt3, stronger effect = lower value 0.998 | locus YDR502C, strain sam2, stronger effect = lower value 1.01 | locus YEL003W, strain gim4, stronger effect = lower value 0.998 | locus YEL037C, strain rad23, stronger effect = lower value 0.985 | locus YEL061C, strain CIN8 (second series), stronger effect = lower value 0.98 | locus YEL061C, strain CIN8, stronger effect = lower value 1.01 | locus YER015W, strain faa2, stronger effect = lower value 1.01 | locus YER016W, strain bim1, stronger effect = lower value 1.01 | locus YER110C, stronger effect = lower value 1.02 | locus YER111C, strain swi4, stronger effect = lower value 1.01 | locus YER155C, strain BEM2 (second series), stronger effect = lower value 1.01 | locus YER155C, strain BEM2, stronger effect = lower value 0.998 | locus YER167W, strain BCK2, stronger effect = lower value 1.02 | locus YFR010W, strain ubp6, stronger effect = lower value 0.98 | locus YGL078C, strain dbp3, stronger effect = lower value 1.03 | locus YGL086W, strain mad1, stronger effect = lower value 1.01 | locus YGL167C, strain pmr1, stronger effect = lower value 1 | locus YGL173C, strain kem1, stronger effect = lower value 1.01 | locus YGL227W, strain vid30, stronger effect = lower value 0.994 | locus YGL240W, strain doc1, stronger effect = lower value 1.01 | locus YGL248W, strain PDE1, stronger effect = lower value 1.01 | locus YGL253W, strain hxk2, stronger effect = lower value 1 | locus YGR078C, strain PAC10, stronger effect = lower value 1.02 | locus YGR135W, strain pre9, stronger effect = lower value 1.03 | locus YGR252W, strain gcn5, stronger effect = lower value 1.01 | locus YHR013C, strain ard1, stronger effect = lower value 1.01 | locus YHR027C, strain rpn1, stronger effect = lower value 0.993 | locus YHR030C, strain SLT2, stronger effect = lower value 1.01 and 0.979 | locus YHR079C, strain IRE1 (second series), stronger effect = lower value 1.03 | locus YHR079C, strain IRE1, stronger effect = lower value 0.985 | locus YHR094C, strain hxt1, stronger effect = lower value 1.03 | locus YHR129C, strain ARP1, stronger effect = lower value 1.01 | locus YHR142W, strain chs7, stronger effect = lower value 0.995 | locus YHR200W, strain rpn10, stronger effect = lower value 1.04 | locus YIL066C, strain RNR3, stronger effect = lower value 1.02 | locus YIL073C, strain SPO22, stronger effect = lower value 1.07 | locus YIL125W, strain kgd1, stronger effect = lower value 1.01 | locus YIR030C, strain dcg1, stronger effect = lower value 1.01 | locus YJL092W, strain hpr5, stronger effect = lower value 0.986 | locus YJL095W, strain BCK1 (second series), stronger effect = lower value 0.999 | locus YJL095W, strain BCK1, stronger effect = lower value 1.01 and 1.04 | locus YJL115W, strain asf1, stronger effect = lower value 0.993 | locus YJL129C, strain trk1, stronger effect = lower value 1.01 | locus YJL134W, strain LCB3, stronger effect = lower value 1.01 | locus YJL154C, strain vps35, stronger effect = lower value 0.978 | locus YJL164C, strain tpk1, stronger effect = lower value 1.01 | locus YJL166W, strain qcr8, stronger effect = lower value 1.02 | locus YJL168C, strain set2, stronger effect = lower value 1.02 | locus YJL187C, strain SWE1 (second series), stronger effect = lower value 1.02 | locus YJR043C, strain POL32, stronger effect = lower value 1.01 | locus YJR066W, strain TOR1, stronger effect = lower value 0.931 | locus YKL009W, strain mrt4, stronger effect = lower value 0.999 | locus YKL068W, stronger effect = lower value 1.01 | locus YKL085W, strain MDH1 (second series), stronger effect = lower value 1 | locus YKL085W, strain MDH1, stronger effect = lower value 1 | locus YKL160W, strain elf1, stronger effect = lower value 1.01 | locus YKL190W, strain CNB1, stronger effect = lower value 1.01 | locus YKR001C, strain vps1, stronger effect = lower value 1.03 | locus YKR026C, strain gcn3, stronger effect = lower value 0.997 | locus YKR091W, strain srl3, stronger effect = lower value 1 | locus YLL001W, strain dnm1, stronger effect = lower value 0.991 | locus YLL026W, stronger effect = lower value 1.01 | locus YLL041C, strain sdh2, stronger effect = lower value 0.997 | locus YLR027C, strain aat2, stronger effect = lower value 1 | locus YLR039C, strain RIC1, stronger effect = lower value 1.01 | locus YLR058C, strain SHM2, stronger effect = lower value 1.01 | locus YLR102C, strain apc9, stronger effect = lower value 1.03 | locus YLR113W, strain HOG1, stronger effect = lower value 1.08 | locus YLR221C, strain rsa3, stronger effect = lower value 1.01 | locus YLR258W, strain gsy2, stronger effect = lower value 1.01 | locus YLR262C, strain YPT6 (second series), stronger effect = lower value 0.956 | locus YLR262C, strain YPT6, stronger effect = lower value 1.07 | locus YLR268W, strain sec22, stronger effect = lower value 1.01 | locus YLR320W, strain mms22, stronger effect = lower value 1.01 | locus YLR330W, strain CHS5, stronger effect = lower value 1.01 | locus YLR342W, strain FKS1 (second series), stronger effect = lower value 1.02 | locus YLR342W, strain FKS1, stronger effect = lower value 1 | locus YLR357W, strain rsc2, stronger effect = lower value 0.973 | locus YLR370C, strain arc18, stronger effect = lower value 1.02 | locus YLR371W, strain rom2, stronger effect = lower value 1.02 | locus YLR384C, strain iki3, stronger effect = lower value 0.994 | locus YLR418C, strain cdc73, stronger effect = lower value 1.03 | locus YML016C, strain PPZ1, stronger effect = lower value 1.01 | locus YML032C, strain rad52, stronger effect = lower value 1.02 | locus YML120C, strain ndi1, stronger effect = lower value 1.01 | locus YML124C, strain tub3, stronger effect = lower value 1.02 | locus YMR058W, strain fet3, stronger effect = lower value 1 | locus YMR078C, strain ctf18, stronger effect = lower value 1.05 | locus YMR125W, strain sto1, stronger effect = lower value 0.986 | locus YMR129W, stronger effect = lower value 1 | locus YMR205C, strain PFK2, stronger effect = lower value 0.995 | locus YMR223W, strain ubp8, stronger effect = lower value 1.03 | locus YMR231W, strain pep5, stronger effect = lower value 1 | locus YMR263W, strain SAP30, stronger effect = lower value 1.01 | locus YMR307W, strain GAS1, stronger effect = lower value 1.04 | locus YNL067W, strain RPL9B, stronger effect = lower value 1.02 | locus YNL071W, strain lat1, stronger effect = lower value 0.991 | locus YNL183C, strain NPR1, stronger effect = lower value 0.972 | locus YNL209W, strain ssb2, stronger effect = lower value 0.989 | locus YNL233W, strain BNI4, stronger effect = lower value 1.01 | locus YNL248C, strain rpa49, stronger effect = lower value 0.961 | locus YNL250W, strain rad50, stronger effect = lower value 1.03 | locus YNL271C, strain bni1, stronger effect = lower value 1.02 | locus YNL298W, strain CLA4, stronger effect = lower value 1.02 | locus YNL307C, strain MCK1, stronger effect = lower value 1.02 | locus YNL322C, strain KRE1 (second series), stronger effect = lower value 1 | locus YNL322C, strain KRE1, stronger effect = lower value 1.01 | locus YNR049C, strain mso1, stronger effect = lower value 0.993 | locus YNR052C, strain pop2, stronger effect = lower value 1.03 | locus YOL006C, strain TOP1, stronger effect = lower value 1.07 | locus YOL012C, strain htz1 0.847 | locus YOL147C, strain pex11, stronger effect = lower value 1.01 | locus YOR001W, strain rrp6, stronger effect = lower value 0.987 | locus YOR061W, strain CKA2, stronger effect = lower value 1.01 | locus YOR069W, strain VPS5, stronger effect = lower value 1.01 | locus YOR070C, strain gyp1, stronger effect = lower value 1.01 | locus YOR080W, strain dia2, stronger effect = lower value 1 | locus YOR083W, strain WHI5, stronger effect = lower value 1.01 | locus YOR106W, strain vam3, stronger effect = lower value 1 | locus YOR136W, strain idh2, stronger effect = lower value 1.02 | locus YOR144C, strain elg1, stronger effect = lower value 1.01 | locus YOR184W, strain ser1, stronger effect = lower value 1.03 | locus YOR231W, strain MKK1, stronger effect = lower value 0.986 | locus YOR265W, strain rbl2, stronger effect = lower value 1 | locus YOR270C, strain vph1, stronger effect = lower value 0.847 | locus YOR290C, strain snf2, stronger effect = lower value 1.01 | locus YOR316C, strain cot1, stronger effect = lower value 1.01 | locus YPL051W, strain arl3, stronger effect = lower value 1.03 | locus YPL078C, strain atp4, stronger effect = lower value 0.978 | locus YPL106C, strain sse1, stronger effect = lower value 1.01 | locus YPL240C, strain hsp82, stronger effect = lower value 0.993 | locus YPL241C, strain CIN2, stronger effect = lower value 1.02 | locus YPL256C, strain CLN2, stronger effect = lower value 1 | locus YPR119W, strain clb2, stronger effect = lower value 1.04 | locus YPR141C, strain kar3, stronger effect = lower value 1.03 | locus YPR163C, strain tif3, stronger effect = lower value 1.03 | locus YPR167C, strain met16, stronger effect = lower value 1.01 | strain wtn01, stronger effect = lower value 1.03
